Our source for the Potency values is PubChem BioAssay (NCATS).

Molecules are shown by their SMILES. Inconclusive results are not listed. A call without a number means that no potency is given here. Active and inactive are the calls of the source. Calls follow the shape of the dose curve; as a rule, active = well fitted inhibition curve with a large enough effect; inconclusive = small, poorly fitted or top-dose-only effect; inactive = flat fitted curve, though single readings scatter.

The target of assay [1] is Glutathione peroxidase 1 (Homo sapiens) (UniProt P07203). As to the kind of experiment: Primary qHTS Assay for Inhibitors of Recombinant Selenoprotein Glutathione Peroxidase 1 (GPX1) (AID 1845191). The following applies: recombinant GPX1, GR-coupled NADPH fluorescence, 15 min; series mostly up to 48.8 µM. The essentials: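 NADPH consumption tracked by fluorescence at 340/450 nm between t=0 and t=15 min, room temperature. Final mix: 10 nM GPX1, 100 nM glutathione reductase, 1 mM GSH, 0.5 mM NADPH, 0.5 mM cumene hydroperoxide, 0.01% BSA; 30 min compound–enzyme preincubation.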

In assay [2] the target is Phospholipid hydroperoxide glutathione peroxidase GPX4 (Homo sapiens) (UniProt P36969). Description: Primary qHTS Assay for Inhibitors of Recombinant Selenoprotein Glutathione Peroxidase 4 (GPX4) (AID 1845192). The following applies: recombinant GPX4, GR-coupled NADPH fluorescence, 15 min; series mostly up to 50 µM. The essentials: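 NADPH consumption followed by fluorescence at 340/450 nm, t=0 and after 15 min at room temperature. Reaction started with cumene hydroperoxide (0.5 mM final) after 30 min compound–GPX4 preincubation; final 200 nM GPX4, 100 nM GR, 1 mM GSH, 0.5 mM NADPH.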
(In general: qHTS replaces the single test concentration by a dilution series.)
Also: nearly all actives have a fitted effect of over 65% in size.

Glutathione peroxidase 1 (Homo sapiens), sequence (P07203 whole entry, looked up): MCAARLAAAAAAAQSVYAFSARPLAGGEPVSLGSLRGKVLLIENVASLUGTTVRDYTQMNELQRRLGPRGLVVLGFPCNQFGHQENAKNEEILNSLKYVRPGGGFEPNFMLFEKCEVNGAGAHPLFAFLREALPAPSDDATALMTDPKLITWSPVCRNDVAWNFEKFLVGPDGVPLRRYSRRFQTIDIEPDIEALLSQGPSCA
Phospholipid hydroperoxide glutathione peroxidase GPX4 (Homo sapiens), sequence (P36969 whole entry, looked up): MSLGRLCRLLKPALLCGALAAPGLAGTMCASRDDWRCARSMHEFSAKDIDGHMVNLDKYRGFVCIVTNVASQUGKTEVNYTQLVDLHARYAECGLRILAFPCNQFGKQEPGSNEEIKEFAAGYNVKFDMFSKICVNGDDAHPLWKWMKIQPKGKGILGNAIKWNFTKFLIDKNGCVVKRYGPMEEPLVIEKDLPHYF

Take `CCCCCCCCCCCCCCC[C@H](O)[C@H](N)CO`: the Potency entry in assay [1] and in assay [2] was “inactive” each time.
For `N=C(N)c1ccc(OCCCCCOc2ccc(C(=N)N)cc2)cc1` (tested in a mixture with another compound), the Potency entry in assay [1] and in assay [2] was “inactive” each time.
On to `N[C@@H](CS(=O)O)C(=O)O`, for which the Potency entry in assay [1] and in assay [2] was “inactive” each time.
Regarding `Cn1c(=O)[nH]c2ncn(C)c2c1=O`, the Potency entry in assay [1] and in assay [2] was “inactive” each time.
For `CN1CC(O)C(O)C(O)C1CO` (configuration not stated), the Potency result in assay [1] and in assay [2] was “inactive” in each case.
For the compound `NC1C=CC=C(C(=O)O)C1` (configuration not stated), the Potency result in assay [1] and in assay [2] was “inactive” in each case.
Regarding `C=C1C(=O)O[C@@H]2[C@H]3O[C@]3(C)CCC=C(C)CC[C@@H]12`, the Potency entry in assay [1] and in assay [2] was “inactive” each time.
For `COc1ccc2c(c1)c(CC(=O)O)c(C)n2Cc1ccc(Cl)cc1`, the Potency entry in assay [1] and in assay [2] was “inactive” each time.
For the compound `CC[n+]1c(/C=C/C=C2/N(C)c3ccccc3C2(C)C)sc2ccccc21`, the Potency result in assay [1] and in assay [2] was “inactive” throughout.
In the case of `O[Si](CCCN1CCCCC1)(c1ccc(F)cc1)C1CCCCC1` (configuration not stated), the Potency entry in assay [1] and in assay [2] was “inactive” in each case.
For the compound `NC(=Nc1ccccc1)NC(=O)c1nc(Cl)c(N)nc1N`, the Potency entry in assay [1] and in assay [2] was “inactive” each time.
On to `CC(=O)[C@H]1CCC2C3CC=C4C[C@@H](OS(=O)(=O)O)CC[C@]4(C)C3CC[C@@]21C` (some centres not stated), for which the Potency entry in assay [1] and in assay [2] was “inactive” throughout.
For the compound `COc1cc(CC(=O)O)ccc1O`, the Potency result in assay [1] and in assay [2] was “inactive” in each case.
For the compound `COc1cc(/C=C(\C#N)C(=O)c2ccc(O)c(O)c2)cc(I)c1O`, the Potency result in assay [1] and in assay [2] was “inactive” throughout.
With `N=C(N)SCCN`, the Potency entry in assay [1] and in assay [2] was “inactive” in each case.
On to `CCCCOC(=O)NS(=O)(=O)c1sc(CC(C)C)cc1-c1ccc(Cn2c(CC)nc3c(C)cc(C)nc32)cc1`, for which the Potency result in assay [1] and in assay [2] was “inactive” throughout.
Consider `Oc1cc2c(cc1O)C(c1ccccc1)CNCC2` (configuration not stated), for which the Potency entry in assay [1] and in assay [2] was “inactive” in each case.
For the compound `[N-]=[N+]=Nc1ccc(C(=O)CSC[C@H](NC(=O)CC[C@H](N)C(=O)O)C(=O)NCC(=O)O)cc1`, the Potency result in assay [1] and in assay [2] was “inactive” each time.
In the case of `O=C(O)C1CCNCC1`, the Potency entry in assay [1] and in assay [2] was “inactive” throughout.
Consider `Cc1nc(N=Nc2ccc(S(=O)(=O)O)cc2S(=O)(=O)O)c(COP(=O)(O)O)c(C=O)c1O`, for which the Potency entry in assay [1] and in assay [2] was “inactive” each time.
`N=C(N)c1ccc(N)cc1`: the Potency result in assay [1] and in assay [2] was “inactive” throughout.
Take `CN(C)C(=O)/N=N/C(=O)N(C)C`: the Potency entry in assay [1] and in assay [2] was “inactive” each time.
With `c1ccc(C(NCc2cccnc2)(c2ccccc2)c2ccccc2)cc1`, the Potency result in assay [1] and in assay [2] was “inactive” throughout.
With `CC[N+](CC)(CC)CC(=O)Nc1c(C)cccc1C`, the Potency entry in assay [1] and in assay [2] was “inactive” throughout.
Take `O=c1cc(O)cc(/C=C/c2ccc(O)c(O)c2)o1`: the Potency result in assay [1] and in assay [2] was “inactive” each time.
For the compound `CC(N)(Cc1ccc(O)cc1)C(=O)O` (configuration not stated), the Potency entry in assay [1] and in assay [2] was “inactive” throughout.
With `CC(=O)C(C)=O`, the Potency result in assay [1] and in assay [2] was “inactive” in each case.
As for `NS(=O)(=O)c1cccc2c1c([N+](=O)[O-])cc1nc(O)c(O)nc12`, the Potency result in assay [1] and in assay [2] was “inactive” in each case.
Consider `O=C(O)/C(=C/c1c(C(=O)O)[nH]c2cc(Cl)cc(Cl)c12)c1ccccc1`, for which the Potency result in assay [1] and in assay [2] was “inactive” throughout.
`NC(=O)CNCCC(c1ccccc1)c1ccccc1`: the Potency result in assay [1] and in assay [2] was “inactive” each time.
For the compound `Cn1cc(C(=O)OCC2CCN(CCNS(C)(=O)=O)CC2)c2ccccc21`, the Potency entry in assay [1] and in assay [2] was “inactive” throughout.
For the compound `Oc1ccc(Cn2cc[nH]c2=S)cc1`, the Potency result in assay [1] and in assay [2] was “inactive” in each case.
For the compound `NC1CONC1=O` (configuration not stated), the Potency entry in assay [1] and in assay [2] was “inactive” each time.
Turning to `COc1cc(C(O)C(=O)O)ccc1O` (configuration not stated), the Potency result in assay [1] and in assay [2] was “inactive” in each case.
For `CN(C)CCCc1cc(C(=O)Nc2ccc(-c3ccncc3)cc2)ccc1O`, the Potency entry in assay [1] and in assay [2] was “inactive” throughout.
`c1ccc(C2CN3CCSC3=N2)cc1` (configuration not stated): the Potency entry in assay [1] and in assay [2] was “inactive” each time.
Turning to `NCCC1CCCC(CCN)N1` (configuration not stated), the Potency entry in assay [1] and in assay [2] was “inactive” in each case.
Consider `Cc1cccc(C)c1OCC(N)C(C)C` (configuration not stated), for which the Potency entry in assay [1] and in assay [2] was “inactive” throughout.
On to `CC(C)(C)c1ccc(/C=C/C(=O)Nc2ccc3c(c2)OCCO3)cc1`, for which the Potency result in assay [1] and in assay [2] was “inactive” in each case.
Take `Cc1nc(N=Nc2ccc(C(=O)O)cc2)c(COP(=O)(O)O)c(C=O)c1O`: the Potency result in assay [1] and in assay [2] was “inactive” in each case.
`O=C(O)C1CN(CCCP(=O)(O)O)CCN1` (configuration not stated): the Potency result in assay [1] and in assay [2] was “inactive” in each case.
As for `c1ccc(CN2CCC3(CCCc4ccccc43)CC2)cc1`, the Potency result in assay [1] and in assay [2] was “inactive” throughout.
Consider `CCN(CC)CCOC(=O)c1cc(Cl)c(N)cc1OC`, for which the Potency result in assay [1] and in assay [2] was “inactive” each time.
As to `O=C(O)C1=CCCNC1`, the Potency entry in assay [1] and in assay [2] was “inactive” throughout.
Consider `CCCn1c(=O)c2c(ncn2C)n(CCC)c1=O`, for which the Potency result in assay [1] and in assay [2] was “inactive” each time.
Consider `O=[N+]([O-])c1cccc2c(Br)[nH]nc12`, for which the Potency result in assay [1] and in assay [2] was “inactive” in each case.
Regarding `Nc1ncnc2c1ncn2C1CCCC1`, the Potency entry in assay [1] and in assay [2] was “inactive” throughout.
As to `c1ccc2c(c1)CC(N1CCN(c3cccc4c3OCCO4)CC1)C2`, the Potency entry in assay [1] and in assay [2] was “inactive” each time.
As to `C[C@@H](NCCc1ccc(O)cc1)[C@@H](O)c1ccc(O)cc1`, the Potency entry in assay [1] and in assay [2] was “inactive” each time.
On to `O=c1[nH]c2ccccc2c2ccccc12`, for which the Potency result in assay [1] and in assay [2] was “inactive” each time.
Consider `NC[C@@H]1O[C@H](c2ccccc2)Cc2c1ccc(O)c2O`, for which the Potency result in assay [1] and in assay [2] was “inactive” each time.
